From paper PMC5540273 (PLoS ONE, 2017)

What was measured:
Details in all cases: concentration: 1 μM, replicates: in singlicate; n = 1
AAK1 = system: AAK1
ABL1-nonphosphorylated = system: ABL1-nonphosphorylated
ABL1-phosphorylated = system: ABL1-phosphorylated
ABL2 = system: ABL2
ACVR1B = system: ACVR1B
ACVR1 = system: ACVR1
ACVR2A = system: ACVR2A
ACVR2B = system: ACVR2B
ACVRL1 = system: ACVRL1
ADCK3 = system: T1, ADCK3
T1 construct: gene CABC1
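Further: KINOMEscan kinase panel screen.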

SMILES | %Inh (AAK1) [%] | %Inh (ABL1-nonphosphorylated) [%] | %Inh (ABL1-phosphorylated) [%] | %Inh (ABL2) [%] | %Inh (ACVR1B) [%] | %Inh (ACVR1) [%] | %Inh (ACVR2A) [%] | %Inh (ACVR2B) [%] | %Inh (ACVRL1) [%] | %Inh (ADCK3) [%]
CC(C)(C)c1ccc(C(=O)Nc2cn3cc(-n4ccnc4)ccc3n2)cc1 | 12 | 44 | 21 | 22 | 7 | 0 | 10 | 8 | 0 | 2
CCNC(=O)/C=C/c1n[nH]c2cc(Sc3ccccc3C(=O)NC)ccc12 | 29 | 98.5 | 89 | 24 | 24 | 12 | 20 | 15 | 0 | 4
Cl.Cl.NCC(NC(=O)c1cc(-c2cccnc2)c(-c2ccnc3[nH]ccc23)s1)c1ccccc1 (stereo not shown) [GSK1323434] | 59 | 54 | 37 | 30 | 0 | 19 | 0 | 0 | 0 | 97.5
CN(C)CCOc1ccc(-c2cc(-c3ccc(Cl)c(O)c3)c(-c3ccncc3)[nH]2)cc1.Cl.Cl [SB-684387] | 0 | 50 | 59 | 34 | 90.5 | 31 | 0 | 51 | 0 | 33
NCCC(NC(=O)c1cc(Br)c(-c2ccnc3[nH]ccc23)s1)c1ccccc1.O=C(O)C(F)(F)F.O=C(O)C(F)(F)F (stereo not shown) [GSK1307810] | 66 | 0 | 0 | 8 | 43 | 15 | 0 | 0 | 0 | 52
Cc1ccccc1CC(=O)N1CCc2cc(-c3cn(C)c4ncnc(N)c34)ccc21 [GSK2603346] | 3 | 50 | 25 | 29 | 0 | 0 | 0 | 65 | 11 | 3
Nc1ncnc2scc(-c3ccc(NC(=O)Cc4cc(F)ccc4F)cc3)c12.O=C(O)C(F)(F)F [SB-731254-M] | 10 | 80 | 50 | 9 | 14 | 0 | 24 | 1 | 0 | 16
COc1ccc(NC(=O)c2ccoc2)cc1-c1ccc(C(=O)NCC2CC2)cc1 [GW810437] | 0 | 24 | 1 | 5 | 4 | 0 | 0 | 17 | 10 | 0
Nc1ncc(-c2cn[nH]c2)c2scc(-c3ccc4c(c3)CCN4C(=O)Cc3ccccc3)c12 [GSK2593067] | 52 | 99.2 | 81 | 89 | 0 | 0 | 0 | 16 | 0 | 0
Cc1ccc(C)c(NC(=O)Nc2ccc(C)c(-c3ccc(C(=O)Nc4ccncc4)cc3)c2)c1 [GSK1398473] | 11 | 0 | 0 | 14 | 0 | 18 | 0 | 3 | 0 | 14
Cl.O=C(Nc1ccc(Oc2ccc3[nH]c(NC(=O)c4ccco4)nc3c2)cc1)Nc1cc(C(F)(F)F)ccc1F [GW683134] | 5 | 96.1 | 76 | 97.9 | 0 | 0 | 4 | 0 | 0 | 0
COc1cccc(NC(=O)NCCNc2ccnc(Nc3ccc(F)cc3)n2)c1 [GSK1379879] | 0 | 0 | 0 | 6 | 0 | 0 | 0 | 0 | 0 | 14
CC(C)c1nc(-c2cccc(NS(=O)(=O)c3c(F)cccc3F)c2)c(-c2ccnc(Nc3ccc(N4CCOCC4)nc3)n2)s1.Cl [GSK1723980] | 7 | 99.7 | 95.6 | 99.4 | 89 | 95.9 | 0 | 81 | 83 | 100
CN(C)CCNS(=O)(=O)c1ccc(-c2ccnc3[nH]ccc23)cc1 [GSK977620] | 21 | 0 | 0 | 8 | 6 | 0 | 0 | 0 | 0 | 10
O=C1NC(=O)C(c2ccccc2Cl)=C1Nc1cccc(Cl)c1 [SB-342409] | 7 | 0 | 9 | 16 | 0 | 12 | 0 | 0 | 70 | 20
COC(=O)Nc1nc2ccc(Oc3ccc(NC(=O)Nc4cc(C(F)(F)F)ccc4F)cc3)cc2[nH]1.Cl [GW654607] | 17 | 99.4 | 57 | 94 | 0 | 0 | 0 | 0 | 0 | 1
